Test results as given in PubChem BioAssay AID651551 (Sanford-Burnham Center for Chemical Genomics, 2012).

Each compound was assayed against PEG-3 (UniProt Q6IN02) (assay: GAPDH versus PEG-3 reporter suppression – cell-based, luminescence, counter-screen for PEG-3 promoter inhibitor project, SAR follow-up (AID 651551)). Conditions: HeLa PEG-Prom / GAPDH luciferase reporter, 6 or 24 h, run 2, 6 h; at 99 µM (top of the series).
Cc1cc(NC(=O)c2ccccc2)n(-c2nc3ccccc3[nH]2)n1 gave an inhibition % (higher = more inhibition) of 17.6%.
In the case of COCCCNC(=O)c1ccc(Cn2c(=O)c3ccccc3n(Cc3ccccc3C#N)c2=O)cc1, the inhibition % (higher = more inhibition) is reported as 23.2%.
Compound Cc1nc(NC(=O)c2ccccc2)sc1-c1csc(Nc2ccccc2Cl)n1 has an inhibition % (higher = more inhibition) of 7.99%.
With COc1ccc(-n2nc(C(=O)NCC(=O)Nc3cccc(OC)c3)c3ccccc3c2=O)cc1 the inhibition % (higher = more inhibition) was 2.47%.
For Cc1nc(NC(=O)c2ccccc2)sc1-c1csc(Nc2ccccc2)n1, the inhibition % (higher = more inhibition) was 5.23%.
In the case of CCCn1nc(C(=O)Nc2nc3ccccc3s2)c2ccccc2c1=O, the inhibition % (higher = more inhibition) is reported as 21.8%.
COc1ccc(-n2nc(C(=O)NCC(=O)Nc3ccc(OC)c(OC)c3)c3ccccc3c2=O)cc1 showed an inhibition % (higher = more inhibition) of 13.5%.
With CCn1cc(C(=O)NCc2ccco2)c(=O)c2cc(S(=O)(=O)N3CCCC3)ccc21 the inhibition % (higher = more inhibition) was -0.291%.
In the case of Cc1nc(NC(=O)c2ccccc2)sc1-c1csc(Nc2cccc(Cl)c2C)n1, the inhibition % (higher = more inhibition) is reported as 32.8%.
Work on Cc1cc(NC(=O)c2cccc(C)c2C)n(-c2nc3ccccc3[nH]2)n1 yielded an inhibition % (higher = more inhibition) of 16.4%.
In the case of CCCn1nc(C(=O)Nc2nc(-c3ccncc3)cs2)c2ccccc2c1=O, the inhibition % (higher = more inhibition) is reported as 7.03%.
In the case of COc1ccc(Cl)cc1Nc1nc(-c2sc(NC(=O)c3ccccc3)nc2C)cs1, the inhibition % (higher = more inhibition) is reported as 42.5%.
O=C(Nc1nc2ccccc2s1)c1nn(-c2ccccc2)c(=O)c2ccccc12 showed an inhibition % (higher = more inhibition) of -4.43%.
O=C(Nc1nccs1)c1nn(-c2ccccc2)c(=O)c2ccccc12 gave an inhibition % (higher = more inhibition) of 28.7%.
CCCn1nc(C(=O)Nc2nc(-c3ccccn3)cs2)c2ccccc2c1=O gave an inhibition % (higher = more inhibition) of 44.6%.
Compound Cc1cc(NC(=O)c2ccccc2)n(-c2nc3ccccc3n2C)n1 has an inhibition % (higher = more inhibition) of 38.3%.
Cc1cc(NC(=O)c2ccccc2C(F)(F)F)n(-c2nc3ccccc3[nH]2)n1 showed an inhibition % (higher = more inhibition) of 88.2%.
For COc1ccccc1Nc1nc(-c2sc(NC(=O)c3ccco3)nc2C)cs1, the inhibition % (higher = more inhibition) was -0.291%.
For Cc1ccc(Cl)cc1Nc1nc(-c2sc(NC(=O)c3ccco3)nc2C)cs1, the inhibition % (higher = more inhibition) was 37%.
For O=C(Nc1nc(-c2ccccc2)cs1)c1nn(-c2ccccc2)c(=O)c2ccccc12, the inhibition % (higher = more inhibition) was 3.85%.
CCn1nc(C(=O)Nc2nc(-c3ccccn3)cs2)c2ccccc2c1=O gave an inhibition % (higher = more inhibition) of 39.9%.
Compound COc1ccc(-n2nc(C(=O)NCC(=O)Nc3cc(OC)c(OC)c(OC)c3)c3ccccc3c2=O)cc1OC has an inhibition % (higher = more inhibition) of 9.37%.
Cc1cc(NC(=O)c2ccccc2C)n(-c2nc3ccccc3[nH]2)n1 showed an inhibition % (higher = more inhibition) of 41.1%.
